# High-throughput results as filed in PubChem BioAssay.
# The entries come from a sample that favours hits as a whole.
# Hedgehog inh: Hedgehog pathway signaling inhibitors, primary screen, luminescence, Shh-LIGHT2 cells, Gli-luciferase. Shh-LIGHT2 Gli-luciferase reporter, 30 h. inhibition, % (no concentration beside the values). 22,000 compounds, 2.1% hits;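 active = mean inhibition across valid replicates above about 65%, limit read from the data; inconclusive = mean under the limit, yet half or more replicates past it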;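 note: pathway switched on by Shh-conditioned medium diluted 1 in 25 in low serum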
# MITF inh: inhibitors of MITF, primary screen, MITF inhibitor project, cell-based, luminescence; TRPM1 promoter luciferase, 24 h; inhibition, % (test concentration not listed); 37,000 compounds, 0.28% hits; AID 2240, 2010; in the data active = inhibition above about 85%; inconclusive = no clear call, values can overlap the other calls; inactive = below about 68%;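 note: human melanocyte line stably carrying TRPM1 promoter luciferase reporter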
# YB-1 expression: inhibitors of YB-1 gene expression, primary screen, cell-based, fluorescence; U2OS, qRT-PCR YB-1 vs CDIP delta delta Cp, 16 h; stronger effect = higher value; zero = DMSO, each unit about twofold; delta delta Cp (YB-1 minus CDIP) (no concentration beside the values); 30,000 compounds, 0.37% hits; AID 434959, 2010;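 active = delta delta Cp rounded down to an integer at or above 3, about 3 SD of DMSO wells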;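 note: higher means less YB-1 transcript or more CDIP transcript relative to DMSO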
# An asterisk follows results filed as active; ? = inconclusive; / = not tested or not shown.
SMILES,Hedgehog inh,MITF inh,YB-1 expression
CC1(C)CC[C@@]2(C(=O)O[C@@H]3O[C@H](CO)[C@@H](O)[C@H](O)[C@H]3O)C(C1)C1=CCC3[C@@]4(C)CC[C@@H](O[C@@H]5O[C@H](CO)[C@@H](O)[C@H](O)[C@H]5O[C@@H]5O[C@H](CO)[C@@H](O)[C@H](O)[C@H]5O)C(C)(C)C4CC[C@@]3(C)[C@]1(C)C[C@H]2O (stereo not given in full),-38.8,-4.5,0.152
C[C@H]1CN([C@@H](C)CO)C(=O)c2cccc(NC(=O)NC3CCCCC3)c2O[C@H]1CN(C)S(=O)(=O)c1ccc(F)cc1,103.3*,23.7,-0.0878
CC(NC(=O)COc1ccccc1C(C)(C)C)c1ccccc1 (stereo not given),34.7,13.0,0.334
CCOC(=O)CC1=NN(c2ccccc2)C(=O)/C1=C\c1cc(OC)c(OC)cc1OC,/,1.2,0.284
CCOC(=O)c1sc(SCCS(=O)(=O)c2ccc(Cl)cc2)c2c1CCCC2=O,15.9,-8.1,-0.219
CC(C)NC(=O)N(C)C[C@H]1Oc2c(NC(=O)Nc3ccc(F)cc3)cccc2C(=O)N([C@@H](C)CO)C[C@H]1C,17.2,3.7,4.28*
C[C@@H]1CN([C@H](C)CO)C(=O)c2cc(NC(=O)c3ccncc3)ccc2O[C@H]1CN(C)Cc1ccc(-c2ccccc2)cc1,89.2*,1.2,-0.317
Fc1ccccc1OCCSc1nc2ccccc2s1,-88.1,-3.5,1.84
Cc1cccc(N=Cc2c(Nc3cccc(C)c3)nc3ccccn3c2=O)c1,-41.3,-22.9,-0.198
CCOC(=O)c1c(CN2CCCCC2)n(-c2ccccc2)c2cc(Br)c(OC)cc12,-8.2,2.9,0.219
C/C=C(/C)C(=O)O[C@H]1[C@H](OC(=O)/C(C)=C\C)[C@]2(CO)[C@H](O)C[C@]3(C)C(=CCC4[C@@]5(C)CC[C@H](OC6OC(C(=O)O)C(O)C(OC7OC(C)C(O)C(OC8OC(CO)C(O)C(O)C8O)C7O)C6O)C(C)(C)C5CC[C@]43C)[C@@H]2CC1(C)C (stereo not given in full),99.0*,101.8*,-1.14
C[C@H](CO)N1C[C@H](C)[C@H](CN(C)S(=O)(=O)c2ccc(F)cc2)Oc2c(NC(=O)C3CC3)cccc2C1=O,102.6*,6.8,0.0965
OCCCc1n[nH]c(=S)n1-c1ccccc1,/,-15.8,/
CC1=C(C#N)C(C(F)(F)F)(C(F)(F)F)N=C(C2CCCCC2)N1,104.9*,64.5,-0.166
O=C1c2c(O)ccc(O)c2C(=O)c2c(NCCNCCO)ccc(NCCNCCO)c21,3.2,95.9*,1.54
COc1ccc(OC)c(NC(=O)COc2ccc3c(=O)c(Oc4ccccc4Br)coc3c2)c1,/,94.7*,/
O=C(c1ccc(Br)cc1)N1Cc2ccccc2NC1=S,5.3,-6.3,-0.395
NC(=O)NC1C(=O)c2ccccc2OC1c1ccccc1 (stereo not given),34.9,12.4,-0.0824
CC(C)(C)C(=O)CSc1ncnc2sc3c(c12)CCCC3,/,-53.1,/
Nc1ccccc1C(=O)NCc1c(F)cccc1Cl,-5.0,-1.6,-0.0424
C=CCNC(=O)COc1ccc(Cl)cc1Cl,-56.4,-33.5,0.525
C[C@H](CO)N1C[C@H](C)[C@@H](CN(C)S(=O)(=O)c2ccc(F)cc2)Oc2c(NC(=O)NC3CCCCC3)cccc2C1=O,-145.0,9.1,0.00116
CC1(C)CC[C@]2(C(=O)O)CC[C@]3(C)C(=CCC4[C@@]5(C)CC[C@H](O[C@@H]6O[C@H](C(=O)O)[C@@H](O[C@@H]7OC[C@@H](O)[C@H](O)[C@H]7O)[C@H](O)[C@H]6O)C(C)(C)C5CC[C@]43C)C2C1O (stereo not given in full),-18.4,-7.6,-0.663
CCOC(OCC)P(=O)(O)CCCNCc1ccc(Cl)c(Cl)c1,-29.9,87.6*,0.0957
COc1ccc(C[C@H](N)C(=O)N[C@@H]2[C@@H](CO)OC(n3cnc4c(N(C)C)ncnc43)[C@@H]2O)cc1 (stereo not given in full),93.3*,106.4*,0.0764
SMILES,Hedgehog inh,MITF inh,YB-1 expression
C=C1C(=O)O[C@@H]2C[C@@]3(C)CC(=O)C=C(C)C3C[C@H]12 (stereo not given in full),50.6,0.7,-0.322
C=C1C(=O)O[C@H]2C1[C@H](OC(=O)/C(C)=C/CO)C/C(C)=C\CC[C@@]1(C)OC21 (stereo not given in full),26.3,-8.8,0.131
CSc1nnc(-c2ccccc2)n1-c1ccccc1,-16.1,-8.7,0.236
On1c(-c2ccccc2Cl)nc2c1CCc1nonc1-2,-9.8,-10.0,0.283
C=C1C(=O)O[C@H]2[C@H]1[C@@H](OC(=O)C(C)(O)C(C)Cl)C(OC(C)=O)/C(C(=O)OC)=C\CC[C@@]1(C)O[C@H]21 (stereo not given in full),73.0*,-9.5,0.831
COc1ccc(-n2c(-c3cccc(OC)c3)csc2=NCc2cccnc2)cc1,70.8*,54.1,0.338
O=C(COC(=O)c1c(C(F)(F)F)cccc1C(F)(F)F)c1ccc(Cl)cc1,-1.6,-7.7,0.172
Cc1ccc(S(=O)(=O)N(C)C[C@@H]2Oc3c(NC(=O)NC4CCCCC4)cccc3C(=O)N([C@@H](C)CO)C[C@@H]2C)cc1,100.4*,31.8,-0.403
O=C(CSc1ncnc2sc(-c3ccccc3)cc12)c1ccc2c(c1)OCCO2,-24.6,-0.7,-0.503
O=C(NCCc1ccccc1)c1ccc(-c2ccccc2)cc1,/,9.8,-0.721
CCC(C)C1NC(=O)C(CC(C)C)NC(=O)C(CC(=O)O)NC(=O)C(C(C)C)NC(=O)C(CC(C)C)NC(=O)C(CC(C)C)NC(=O)C(CCC(N)=O)NC(=O)CC(CCCCCCCCCC(C)C)OC1=O (stereo not given),76.8*,/,1.54
CCOC(=O)c1c(NC(=O)c2nn(CC)cc2Br)c(C#N)nn1-c1ccccc1,/,6.5,/
CCOC(=O)C1=C(S)N(C#N)C(=O)C(C#N)C12CCNCC2 (stereo not given),-37.8,0.1,-0.543
COc1ccc2cc(C3CC(c4ccc(OC)c(OC)c4)=NN3C(=O)c3ccco3)c(Cl)nc2c1 (stereo not given),-6.9,-1.4,0.336
C=C1C(=O)OC2/C=C(\CO)C(OC(C)=O)C/C=C(/C)CC(OC(=O)/C(C)=C\CO)C12 (stereo not given),48.2,-5.3,4.73*
COc1ccc(/C=C/C(=O)O[C@@H]2[C@@H](O)[C@H](C)O[C@@H](O[C@H]3[C@@H]4C=CO[C@@H](O[C@H]5O[C@@H](CO)[C@H](O)[C@@H](O)[C@@H]5O)[C@@H]4[C@@]4(CO)O[C@@H]34)[C@@H]2OC(C)=O)cc1,-28.2,-2.1,-0.157
CC(C)CC(NC(=O)Nc1cccc2ccccc12)C(=O)O (stereo not given),-30.9,5.8,0.172
C=CCN1C(=O)[C@]2(O[C@H](CCO)[C@@H]([Si](C)(C)c3ccc(OC)cc3)[C@@H]2C)c2cc(NC(C)=O)ccc21,/,/,0.283
C[C@H]1CN([C@@H](C)CO)C(=O)Cc2cc(NS(=O)(=O)c3cn(C)cn3)ccc2O[C@H]1CN(C)Cc1ccc(Cl)c(Cl)c1,13.6,-5.7,0.125
CC1(C)CC[C@]2(C(=O)O[C@@H]3O[C@H](CO)[C@@H](O)[C@H](O)[C@H]3O)CC[C@]3(C)C(=CCC4[C@@]5(C)CC[C@H](OC6O[C@H](CO)[C@@H](O)[C@H](O[C@@H]7O[C@H](CO)[C@@H](O)[C@H](O)[C@H]7O)[C@H]6O)C(C)(C)C5CC[C@]43C)[C@@H]2C1 (stereo not given in full),25.8,/,-0.00748
CC1(C)CC[C@]2(C(=O)O[C@@H]3O[C@H](CO)[C@@H](O)[C@H](O)[C@H]3O)CC[C@]3(C)C(=CCC4[C@@]5(C)CC[C@H](O[C@@H]6O[C@H](CO)[C@@H](O)[C@H](O[C@@H]7O[C@H](CO)[C@@H](O)[C@H](O)[C@H]7O)[C@H]6O[C@@H]6O[C@H](CO)[C@H](O)[C@H](O)[C@H]6O)C(C)(C)C5CC[C@]43C)[C@@H]2C1 (stereo not given in full),-3.6,/,0.162
